Results taken from the supplement of paper PMC4466140.

target: CaNbp2; experiment: SPOT peptide array binding signal intensity (averaged, normalized) (arbitrary units (background-subtracted, floor 0; scale differs between SH3 domains)); higher = stronger binding of the SH3 domain to the peptide
Protocol: (§1)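 GST-tagged SH3 domains from S. cerevisiae (Sc), A. gossypii (Ag), C. albicans (Ca) and S. pombe (Sp) were incubated at 10 ug/ml overnight at 4 C on cellulose SPOT membranes carrying 292 synthetic 15-mer peptides mined from the S. cerevisiae proteome (cysteines replaced by serines). Binding was detected with anti-GST antibody, HRP secondary and chemiluminescence, quantified with Genespotter, and reported as normalized spot intensities averaged over biological replicates.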

Binder | SPOT peptide array binding signal intensity
LYKRKPILLPDPKPL | 33

target: CaRvs167; experiment: as above
Protocol: as §1

Binder | SPOT peptide array binding signal intensity
LYKRKPILLPDPKPL | 7.67

target: CaRvs167-3; experiment: as above
Protocol: as §1

Binder | SPOT peptide array binding signal intensity
LYKRKPILLPDPKPL | 1.75

target: CaSho1; experiment: as above
Protocol: as §1

Binder | SPOT peptide array binding signal intensity
LYKRKPILLPDPKPL | ≤ 0

target: CaSla1-D1-D2; experiment: as above
Protocol: as §1

Binder | SPOT peptide array binding signal intensity
LYKRKPILLPDPKPL | 50

target: CaSla1-D3; experiment: as above
Protocol: as §1

Binder | SPOT peptide array binding signal intensity
LYKRKPILLPDPKPL | ≤ 0

target: ScAbp1; experiment: as above
Protocol: as §1

Binder | SPOT peptide array binding signal intensity
LYKRKPILLPDPKPL | 38

target: ScBbc1; experiment: as above
Protocol: as §1

Binder | SPOT peptide array binding signal intensity
LYKRKPILLPDPKPL | 2

target: ScBem1-D1; experiment: as above
Protocol: as §1

Binder | SPOT peptide array binding signal intensity
LYKRKPILLPDPKPL | 3

target: ScBzz1-D1; experiment: as above
Protocol: as §1

Binder | SPOT peptide array binding signal intensity
LYKRKPILLPDPKPL | 20.5

target: ScBzz1-D2; experiment: as above
Protocol: as §1

Binder | SPOT peptide array binding signal intensity
LYKRKPILLPDPKPL | 15.5

target: ScCyk3; experiment: as above
Protocol: as §1

Binder | SPOT peptide array binding signal intensity
LYKRKPILLPDPKPL | ≤ 0

target: ScFus1; experiment: as above
Protocol: as §1

Binder | SPOT peptide array binding signal intensity
LYKRKPILLPDPKPL | ≤ 0

target: ScHof1; experiment: as above
Protocol: as §1

Binder | SPOT peptide array binding signal intensity
LYKRKPILLPDPKPL | ≤ 0

target: ScHse1; experiment: as above
Protocol: as §1

Binder | SPOT peptide array binding signal intensity
LYKRKPILLPDPKPL | 267

target: ScLsb1; experiment: as above
Protocol: as §1

Binder | SPOT peptide array binding signal intensity
LYKRKPILLPDPKPL | 162

target: ScLsb2; experiment: as above
Protocol: as §1

Binder | SPOT peptide array binding signal intensity
LYKRKPILLPDPKPL | 838

target: ScLsb3; experiment: as above
Protocol: as §1

Binder | SPOT peptide array binding signal intensity
LYKRKPILLPDPKPL | 7

target: ScLsb4; experiment: as above
Protocol: as §1

Binder | SPOT peptide array binding signal intensity
LYKRKPILLPDPKPL | ≤ 0

target: ScMyo3; experiment: as above
Protocol: as §1

Binder | SPOT peptide array binding signal intensity
LYKRKPILLPDPKPL | ≤ 0

target: ScMyo5; experiment: as above
Protocol: as §1

Binder | SPOT peptide array binding signal intensity
LYKRKPILLPDPKPL | 0.5

target: ScNbp2; experiment: as above
Protocol: as §1

Binder | SPOT peptide array binding signal intensity
LYKRKPILLPDPKPL | 14.5
